PubChem BioAssay AID1117319 (Southern Research Institute, 2015)
Where “and” joins values, the source holds several entries; their conditions need not be identical. Equal entries are not always repeated. Among all 260,000 compounds or so, about 1,500 (0.58%) were called active. Not shown: some 5% with an inconclusive outcome.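 How the source made its calls: active means inhibition above a set limit at one or more doses, reproduced on every date tested; inconclusive means results disagree between test dates, or hit never tested in dose response; inactive means the rest.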 Not all results are given here. Results with a measured potency or affinity are listed apart.

Target: Virion infectivity factor (Human immunodeficiency virus type 1 group M subtype B (isolate BH10)) + Virion infectivity factor (Human immunodeficiency virus type 1 group M subtype B (isolate BRU/LAI)) + Virion infectivity factor (Human immunodeficiency virus type 1 group M subtype B (isolate PCV12)) + Virion infectivity factor (Human immunodeficiency virus type 1 group M subtype B (isolate HXB2)) + DNA dC->dU-editing enzyme APOBEC-3G (Homo sapiens) (UniProt P69720+P69721+P69722+P69723+Q9HC16)
Test: inhibitors of Vif binding to APOBEC3G peptide, primary screen, biochemical, TR-FRET, GST-Vif 1-94, biotin-A3G peptide, dose response retest (AID 1117319);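 further: Vif residues 1-94 fused to GST binding biotinylated APOBEC3G peptide 110-148; 0% = full assay without inhibitor and 100% = GST in place of GST-Vif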
Conditions: stronger effect = higher value

inhibition, inactive:
O=C1OCCC1Sc1nnc(-c2cccnc2)n1-c1ccccc1F (stereo not drawn) 5.98%
CCOC(=O)N1CCN(Cc2nnc(-c3cccc(Br)c3)o2)CC1 -4.74%
Cc1ccc2nc(N3CCN(C)CC3)c(C#N)cc2c1 1.03%
Cc1ccc2cc(C#N)c(N3CCN(C)CC3)nc2c1 3.3%
Cn1c(N)c(C(=O)COC(=O)/C=C/c2ccccc2F)c(=O)n(C)c1=O 0.83%
COc1cccc(C(C)=NNc2ccc([N+](=O)[O-])cc2[N+](=O)[O-])c1OC 0.32%
C/C(=N\NC(=O)c1ccc([N+](=O)[O-])cc1)c1cc2ccccc2oc1=O 13.4%
Cc1cc(N/N=C/c2cccc(F)c2)nc(NCc2ccccc2)n1 4.51%
Cc1cccc(-n2c(N)cc(=O)nc2SC(C)C(=O)NC2CCCCC2)c1 (stereo not drawn) -1.72%
Nc1cc(=O)nc(SCC(=O)NC2CCCCC2)n1-c1ccccc1 -0.99%
O=[N+]([O-])c1ccc(O)c(C2=NNC(c3ccccc3F)C2)c1 (stereo not drawn) 13.2%
O=C(N/N=C/c1cc2c(cc1Br)OCO2)c1ccccn1 7.07%
O=C(O)c1ccc(S(=O)(=O)N2CCCCCC2)cc1 1.58%
O=C(O)c1ccc(S(=O)(=O)N2CCCCCCC2)cc1 1.86%
CC(C)(C)c1cc(NC(=O)COC(=O)C2CC2)n(-c2ccccc2)n1 -5.93%
COc1cc(OC)nc(NC(=O)CN2CCN(c3ccc(F)cc3)CC2)n1 4.2%
CC(=O)C1=C(C)NC(=O)NC1c1cccs1 (stereo not drawn) 7.19%
CC1=C(C(=O)OC(C)C)C(c2cccs2)C(C(=O)OC(C)C)=C(C)N1 -3.55%
COC(=O)c1ccc2c(=O)n(CC3CCCO3)c(SCC(=O)Nc3ccc(OC)cc3OC)nc2c1 (stereo not drawn) -7.78%
COc1ccc(C(=O)NC2CC3CCCC(C2)N3CC(C)C)cc1OC (stereo not drawn) -7.52%
CCCN1C2CCCC1CC(NC(=O)c1cc(OC)c(OC)c(OC)c1)C2 (stereo not drawn) 9.1%
Cc1noc(C)c1CSc1ncnc2sc3c(c12)CCC3 -4.14%
COc1ccc(/C(N)=N/OC(=O)c2ccco2)cc1 -1.36%
O=C1c2ccccc2-c2c1cccc2C(=O)N1CCN(C(=O)c2ccco2)CC1 18.7%
CCN1C(=O)c2ccccc2S(=O)c2ccc(C(=O)N3CCN(C(=O)c4ccco4)CC3)cc21 (stereo not drawn) 1.84%
CCOC(=O)c1c(/N=C/c2cccc([N+](=O)[O-])c2O)sc2c1CCC2 27%
CCCCn1cnc2c(SCc3ccc(Br)cc3)nc(N)nc21 -11.3%
CC(CN(C(N)=O)c1ccccc1O)C(=O)O (stereo not drawn) 17.1%
CC(CC(C)C(=O)Nc1ccccc1C(C)(C)C)C(=O)O (stereo not drawn) 5.47%
CCC1CCCCN1C(=O)COc1cc(=O)n(C)c2ccccc12 (stereo not drawn) 1.25%
O=C1c2cccc(O)c2C(=O)c2c(O)cccc21 23.8%
O=C1c2cccc(NCCNCCO)c2C(=O)c2cccc(NCCNCCO)c21 -16.1%
COc1cccc(NC(=O)CN(C)C(=O)c2ccc(COc3ccccc3)o2)c1 10.4%
O=C(CSc1ccc(-c2ccccc2)nn1)N1CCOCC1 8.48%
COc1cc(/C=C2/SC(=NCc3ccccc3)N(Cc3ccccc3)C2=O)ccc1O -3.52%
COc1ccccc1N1CCN(C(=O)c2sc3nc(-c4ccccc4)cn3c2C)CC1 -3.37%
Cc1c(C(=O)N2CCN(c3ccc(F)cc3)CC2)sc2nc(-c3ccccc3)cn12 -5.76%
COc1cccc(/C=N/NC(=O)C(=O)NCc2ccco2)c1O -4.26%
CN(C)CCN=Cc1c(O)n(Cc2ccc3c(c2)OCO3)c(=O)c2ccccc12 -11.8%
CCn1c(SCC(N)=O)nc2sc3c(c2c1=O)CCCC3 -2.97%
CCn1c(SCC(=O)O)nc2sc3c(c2c1=O)CCC3 32.7%
CC(Sc1nc2sc3c(c2c(=O)n1-c1ccccc1)CCCC3)C(=O)O (stereo not drawn) 17%
C=CCSc1nc2sc3c(c2c(=O)n1CC)CCC3 6.31%
CC1(C)CC(=O)C=C(c2n[nH]nc2C2CC2)C1 4.55%
CCN(Cc1ccccc1)C(=O)c1cc(S(=O)(=O)N2CCOCC2)ccc1N1CCCC1 3.77%
Cc1cc(Nc2ccc(Br)cc2)nc(-c2ccccc2O)n1 -1.59%
CC(=NCc1cccc(Cl)c1)c1nc(-c2ccco2)oc1O 8.49%
O=C(c1cccc(F)c1)N1CCCC(C(=O)N2CCCC2)C1 (stereo not drawn) -3.84%
O=C(Nc1ccc(Oc2ccccc2)cc1)c1ccc(Cn2c(=O)[nH]c3ccsc3c2=O)cc1 -6.11%
Cc1ccccc1NC(=O)CSc1nnc(-c2ccco2)n1N -10.3%
Cc1cccc(NC(=O)CSc2nnc(CNC(=O)c3ccco3)n2C)c1C -5.41%
Cc1cccc(C)c1NC(=O)CSc1nnc(-c2ccco2)n1N -0.27%
Cc1cccc(C)c1NC(=O)CSc1nc(-c2ccco2)cc(C(F)(F)F)n1 -1.99%
Cc1cccc(NC(=O)CSc2nnc(-c3ccco3)o2)c1C -1.43%
Cc1ccccc1NC(=O)CSc1n[nH]c(-c2ccco2)n1 9.51%
CN(C)c1ccc(C(CNS(=O)(=O)c2cccc([N+](=O)[O-])c2)N2CCOCC2)cc1 (stereo not drawn) -0.61%
COc1ccc(CN(CC(=O)NCc2ccc(F)cc2)C(=O)c2ccco2)cc1 -3.39%
O=C(CSc1nnc(-c2cnccn2)n1Cc1ccco1)c1ccc2ccccc2c1 4.99%
CCn1cc(C(=O)NCc2ccc3c(c2)OCO3)c(=O)c2cc(S(=O)(=O)N3CCOCC3)ccc21 -9.22% and 8.82%
CCOc1ccc(C=NN2CCCCCC2)cc1OCC -8.05%
CCCCC12CN3CC(C)(CN(C1)C31C(=O)N(C)c3ccc(C)cc31)C2=O (stereo not drawn) 3.69%
N#Cc1cccnc1Nc1ccc(Cl)cc1 8.98%
CN(C(=O)COC(=O)c1ccc(Cl)cc1N)C1CCS(=O)(=O)C1 (stereo not drawn) -4.2%
OCCC1CN(Cc2ccccc2-c2ccco2)CCN1Cc1ccccc1 (stereo not drawn) 15.2%
N#CC1=C2SCN(Cc3ccco3)CN2C(=O)CC1c1cccc2ccccc12 (stereo not drawn) 16%
COc1cc(C2CC(=O)N3CN(Cc4ccco4)CSC3=C2C#N)ccc1OCc1ccccc1 (stereo not drawn) 24.2%
O=C(CN(Cc1ccc(F)cc1)C(=O)CNS(=O)(=O)c1ccccc1)NCC1CCCO1 (stereo not drawn) 2.58%
O=C(OCCN1C(=O)c2ccccc2C1=O)c1cc(S(=O)(=O)N2CCOCC2)ccc1F -0.69%
CC1=C(C(=O)OC2CCCCC2)C(c2ccccc2Br)NC(=O)N1 (stereo not drawn) -6.38%
CNc1cccc2c1C(=O)c1ccccc1C2=O 7.57%
CNC(=S)Nc1ccccc1-c1ccccc1 -7.68%
CCCCOc1ccc(C(=O)NN2C(=O)NC3(CCCCC3)C2=O)cc1OC 2.72%
CC[C@@H](C(=O)n1nc(C)cc1C)[C@H](NS(=O)(=O)c1ccc(C)cc1)c1ccccc1 -0.92%
CCNC(=O)CSc1nnc(-c2cccc(S(=O)(=O)N3CCOCC3)c2)o1 4.88%
O=C(c1cc(COc2ccc(F)cc2Cl)on1)N1CCCC(c2ccccc2)C1 (stereo not drawn) 2.73%
Cn1c(=O)[nH]c(=O)c2c1nc(N1CCOCC1)n2CCSc1nc2ccccc2[nH]1 2.63%
CC1(C)Cc2nc3sc4c(=O)n(CC(=O)NCc5ccco5)cnc4c3cc2CO1 2.08%
CC1(C)Cc2nc3sc4c(SCC(=O)NCc5ccccc5)ncnc4c3cc2CO1 -70.1% and -107%
CC1(C)NC(=O)N(CNc2cc(Cl)ccc2Cl)C1=O 20.3%
CCCn1c(SCC(=O)NC)nnc1C(C)C 6.34%
N#Cc1cccc(NC(=O)Cc2ccsc2)c1 5.18%
N#CC1CN(C(c2ccccc2)c2ccccc2)C1 -4.6%
CCOc1ccc(NC(c2ccccc2)P(=O)(OC)OC)cc1 (stereo not drawn) 5.04%
CCOc1ccc(N(CC(=O)OC)S(=O)(=O)c2c(C)noc2C)cc1 -1.15%
CCOc1ccc(N(CC(=O)NC(C)CC)S(=O)(=O)c2c(C)noc2C)cc1 (stereo not drawn) -0.89%
COC(=O)C1CCN(C(=O)Nc2ccccc2)CC1 0.21%
COc1cccc(-c2cc3nc4c(c(N5CCC6(CC5)OCCO6)n3n2)CCCC4)c1 -6.69%
COc1cccc(-c2cc(C(F)(F)F)n3nc(N)nc3n2)c1 32.2%
COc1ccc(N2CCN(CCNC(=O)Nc3ccc(C)c(Cl)c3)CC2)cc1 0.91%
CCCN(CC(=O)Nc1cccc(S(N)(=O)=O)c1)CC(=O)Nc1ccc(F)c(F)c1F 9.36%
CN(Cc1cnc2nc(N)nc(N)c2n1)c1ccc(C(=O)NC(CCC(=O)O)C(=O)O)c2ccccc12 (stereo not drawn) 4.59%
CN(Cc1cnc2nc(N)nc(N)c2n1)c1ccc(C(=O)NC(CCC(=O)O)C(=O)O)cc1C(F)(F)F (stereo not drawn) 4.16%
OCCNC(=S)Nc1ccc(Cl)c(Cl)c1 1.22%
